Compound activity (PubChem)
Shown are actives, neighbours in structure and some others; about 12% of the full set was active somewhere.
BAZ2B inh – blocks human BAZ2B; Q9UIF8; AlphaScreen BAZ2B-H3K14Ac peptide displacement; Potency, µM (highest dose often 114 µM), hits mostly inhibitors; hit rate 4.4% among 360,000; AID 504333; note: nearly all actives have a fitted effect of over 60% in size
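Complex of BAZ2B and biotin-H3K14Ac (50 nM apiece) forms over 30 min at RT, then faces library compounds up to 110 uM for another 30 min; AlphaScreen beads added, 20 min dark incubation, luminescence read.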
JMJD2A Tudor inh – blocks the human JMJD2A Tudor domain. AID 504339. hit rate 4.4% among 390,000. O75164. AlphaScreen JMJD2A-Tudor / H3K4me3 peptide binding. Potency, µM (highest dose often 114 µM), most hits filed as inhibitors; note: nearly all actives have a fitted effect of over 50% in size
G9a inh – G9a (human) methyltransferase inhibition | Q96KQ7 | G9a H3K9 monomethylation, AlphaScreen, 2 h | Potency, µM (titrated, usually from 102 µM), actives largely listed as inhibitors | hit rate 8.8% among 350,000; note: nearly all actives have a fitted effect of over 75% in size
Target sequence (Q96KQ7 913-1193 limits assumed): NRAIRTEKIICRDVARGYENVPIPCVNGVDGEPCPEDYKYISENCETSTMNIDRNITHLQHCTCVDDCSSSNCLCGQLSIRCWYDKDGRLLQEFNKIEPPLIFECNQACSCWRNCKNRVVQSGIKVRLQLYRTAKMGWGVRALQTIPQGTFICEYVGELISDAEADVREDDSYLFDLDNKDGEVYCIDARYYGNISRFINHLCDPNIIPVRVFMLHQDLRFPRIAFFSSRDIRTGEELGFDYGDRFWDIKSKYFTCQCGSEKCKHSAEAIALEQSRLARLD
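Signal arises when biotinylated H3K9 peptide, once monomethylated, bridges streptavidin donor and antibody-captured acceptor beads. Enzyme at 20 nM was preincubated 15 min with test compounds; peptide 500 nM and SAM 20 uM then reacted for 2 h.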
HP1b chromo inh – HP1-beta chromodomain-methylated histone interaction inhibition | P83916 | Potency, µM (series often up to 114 µM), hits mostly inhibitors | hit rate 0.56% among 390,000 | AlphaScreen HP1-beta / biotin-H3K9me3 peptide binding | AID 540317; note: nearly all actives have a fitted effect of over 70% in size
Target sequence (P83916 whole entry, looked up): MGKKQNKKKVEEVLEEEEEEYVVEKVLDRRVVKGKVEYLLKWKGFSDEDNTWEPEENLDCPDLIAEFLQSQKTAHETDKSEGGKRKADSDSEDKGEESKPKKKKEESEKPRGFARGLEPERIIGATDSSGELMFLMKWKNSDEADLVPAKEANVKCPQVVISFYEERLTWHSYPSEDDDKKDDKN
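HP1-beta protein (50 nM final) preincubated 30 min at room temperature with biotinylated H3(1-18)K9me3 peptide (50 nM) in PBS pH 7.4, 0.01% Tween-20, then compound added for 30 min. AlphaScreen streptavidin donor/nickel chelate acceptor beads (10 ug/mL final), 30 min dark, luminescence read.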
Sfp inh – blocks B. subtilis Sfp PPTase activity; Potency, µM, hits mostly inhibitors; Q9F4F7; AID 1490; Biochemical Sfp PPTase activity, qHTS; hit rate 3.5% among 310,000;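 note: the enzyme is Sfp with the accession as filed and its product quenches rhodamine fluorescence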
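Reaction rates are the 30-min fluorescence difference (ex 525, em 598 nm) in wells containing 15 nM Sfp, 5 uM rhodamine-CoA and 12.5 uM BHQ-2-YbbR at pH 7.6 with 10 mM MgCl2.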
Hits are given with their value; n = inactive; u = inconclusive; x = not tested or not shown; ! = not active in a repeat; [ ] = remark or other dose. Calls come from the whole dose curve; as a rule, active = well fitted curve in the direction sought with a large enough effect; inconclusive = small, poorly fitted or top-dose-only effect, or another doubt; inactive = no such curve, though single readings can be large; an effect the other way counts as inactive or inconclusive.

SMILES	BAZ2B inh	JMJD2A Tudor inh	G9a inh	HP1b chromo inh	Sfp inh
Brc1ccc(-c2nc3ccccc3s2)s1	n	n	n	n	n
CCN(CC)c1ccc(NC(=O)CCS(=O)(=O)c2ccc(Br)cc2)c(C)c1	11.2µM	11.2µM	10µM	12.6µM	n
C=C(CC)C(=O)c1ccc(OCC(=O)O)c(Cl)c1Cl	n	n	70.8µM	n	20µM!
CCn1c2ccccc2c2cc(CNCc3ccc(OC)cc3OC)ccc21	45µM	u	40µM	u	22µM
COc1ccc(CC(=O)NNc2ncnc3c2cnn3C)cc1	79.4µM	n	25.1µM	n	n
CC(=O)N1CCN(CC(C)(C)NS(=O)(=O)c2ccccc2)CC1	x	n	x	n	x
O=C(O)CCCN1C(=O)/C(=C\c2ccco2)SC1=S	u	79µM	45µM	u	18µM
N#C/C(=C/c1cn(-c2ccccc2)nc1-c1cccc(OCc2ccccc2)c1)C(=O)NCCCn1ccnc1	10µM	39.8µM	n	u	n
Cc1ccc2cc(C(c3nnnn3CC3CCCO3)N3CCc4ccccc4C3)c(=O)[nH]c2c1 (stereo not given)	n	n	u	n	10µM
Cc1nnc(SCC(=O)NC2CC2)n1CC1CCCO1 (stereo not given)	n	n	n	n	n
O=C(CNC(=O)c1ccccc1)N/N=C/c1cc(Br)ccc1O	n	n	n	n	n
NC(=O)C1CCN(Cc2nc3ccccc3c(=O)[nH]2)CC1	n	3.16µM	u	n	n
COc1ccc(CCN(C)C(=O)c2cncc(Br)c2)cc1OC	n	n	n	n	n
COc1cccc(/C=C2/Sc3ccc(C(=O)NCCN4CCCCCC4)cc3NC2=O)c1	u	u	40µM	n	45µM
O=C(O)CN1C(=O)/C(=C/c2ccc(SCc3ccccc3)o2)SC1=S	25µM	56µM	18µM	u	14µM
O=C(NC(=S)Nc1ccc(F)cc1)c1ccc2c(c1)OCCO2	u	n	u	n	n
CCOc1ccc(C2=C/C(=C/c3cccnc3)C(=O)O2)cc1	n	n	n[12.7 µM]	n	n
CCCC1=[N+](CC(=O)c2ccccc2)CCn2c(C)ccc21	n	n	u	n	n
COc1ccc(/C=C2\CCC/C(=C\C=N\N(C)C)C2=O)cc1	32µM	32µM	u	u	n
CCOC(=O)c1oc2cccc(OCC(O)CNC(C)C)c2c1C (stereo not given)	n	n	u	n	28µM
N#C/C(=C\c1ccco1)C(=O)NCc1ccccc1	n	n	n	n	n
NS(=O)(=O)c1ccc(CCNC(=O)c2ccc3c(=O)n4c(nc3c2)CCCCC4)cc1	x	n	x	n	x
CN(Cc1c(F)cccc1Cl)C(=O)C1CC(=O)N(CCc2ccccc2)C1 (stereo not given)	n	n	n	n	n
O=C(/C=C/c1ccc(Cl)cc1)Nn1c(-c2cccs2)nc2ccccc2c1=O	n	n	n	n	n
Cn1ccnc1Sc1nc2ccccc2nc1NS(=O)(=O)c1ccccc1	u	n	n	n	50µM
SMILES	BAZ2B inh	JMJD2A Tudor inh	G9a inh	HP1b chromo inh	Sfp inh
O=C(CCCN1C(=O)/C(=C\c2ccccc2)SC1=S)Nc1ccc(O)cc1C(=O)O	35µM	n	x	n	n
COC(=O)c1c(NC(=O)Cn2cnc([N+](=O)[O-])n2)sc2c1CCC(C)C2 (stereo not given)	n	u	8.9µM	u	32µM
Cc1ccn2cc(-c3ccc(O)c(O)c3)nc2c1	70.8µM	39.8µM	8.91µM	u	50.1µM
CCOC(=O)C1=C(C)NC2=C(C(=O)CC(C)(C)C2)C1c1cccc(C)n1 (stereo not given)	n	n	n	n	n
COc1cc(OC)c2ccc(=O)oc2c1C(CCN1CCN(c2ccccc2)CC1)c1ccc(N(C)C)cc1 (stereo not given)	35µM	22µM	n	u	n
COC(=O)NCCc1cc(OC)c(OC)cc1S(=O)(=O)N1CC(=O)Nc2ccccc21	n	n	n	n	n
CC(C)Cn1c(-c2ccncc2)n[nH]c1=S	u	20µM	7.1µM	n	u
COc1cc(OC)c2c(-c3ccccc3)cc(=O)oc2c1C(CCN1CCN(c2ccccc2)CC1)c1ccc(N(C)C)cc1 (stereo not given)	4.5µM	4.5µM	u	u	n
COc1cc(C2C3=C(CCCC3=O)Nc3[nH]n(-c4ccccc4)c(=O)c32)cc(OC)c1OC (stereo not given)	n	n	u	n	n
C[C@@H]1NC(=O)[C@H](CCCN=C(N)N)NC(=O)c2cc([N+](=O)[O-])cc(I)c2OCC[C@@H](C(=O)NC(CC(=O)O)C(N)=O)NC1=O (stereo not given in full)	n	x	39.8µM	x	n
COc1cc(/C=N/NC(=O)C(Cc2c[nH]c3ccccc23)NC(=O)OCc2ccccc2)cc([N+](=O)[O-])c1O (stereo not given)	45µM	40µM	8.9µM	u	n
C=C(C)Cn1c(N2CCCC2)nc2c1c(=O)n(C)c(=O)n2C	n	n	x	n	n
c1ccc(-[n+]2nc(Nc3cccc4ccccc34)sc2-c2c3ccccc3cc3ccccc23)cc1	3.5µM	2.5µM	n[2.33 µM]	u	x
O=C(Nc1ccc2c(c1)OCCO2)C1CC(O)CN1C(=O)Nc1ccccc1 (stereo not given)	n	u	n	n	n
CN(Nc1cccc(Cl)c1)c1cccc(Cl)c1	x	n	x	n	x
COC(=O)CSc1nc(N)c2c3c(sc2n1)C(c1ccccc1)SC(c1ccccc1)C3 (stereo not given)	n	n	u	n	39.8µM
COc1ccc(NC(=O)N(C)C[C@H]2Oc3ccc(NC(=O)Nc4ccc(C(F)(F)F)cc4)cc3C(=O)N([C@H](C)CO)C[C@@H]2C)cc1	x	n	x	n	x
O=C1CNC(=O)/C(=C/c2cccs2)N1	n	n	n	n	n
O=C(N/N=C\c1ccco1)c1cncc(Br)c1	n	x	n	x	n
CCOc1ccc(CN(C(=O)c2nc(SC)ncc2Cl)C2CCS(=O)(=O)C2)cc1 (stereo not given)	n	n	n	n	x
NC1=CC(=O)c2cccc3cccc1c23	u	x	u	x	3.55µM
Cc1nnc(SCCN2CCOCC2)n1C	u	1µM	35.5µM	u	u
COc1ccc(N2CCN(C(=O)c3ccc(Cl)c(S(=O)(=O)N4CCCC4)c3)CC2)cc1	71µM	u	40µM	n	n
O=C(CCCCCCCC(=O)NNC(=O)Nc1ccccc1)NNC(=O)Nc1ccccc1	79.4µM	79.4µM	n	n	n
Cc1ccc([C@@H]2[C@@H]3C(=O)N(C)C(=O)[C@@H]3[C@]3(C)C(=O)N(CCO)CC(=O)N23)o1	n	n	45µM	n	n
SMILES	BAZ2B inh	JMJD2A Tudor inh	G9a inh	HP1b chromo inh	Sfp inh
C/C=C/c1cc(CN2CCN(c3ccccc3)CC2)c(O)c(OC)c1	x	u	u	n	n
CC(=O)N1N=C(c2ccc(C)cc2)CC1c1ccco1 (stereo not given)	n	n	n	n	n
Cc1sc2nc(CN3CCCC3)nc(Cl)c2c1C	n	n	u	n	n
CN(C)NC(=S)Nc1cccc(Cl)c1	n	n	n	n	n
CC(OC(=O)CNC(=O)c1ccc(Cl)c([N+](=O)[O-])c1)C(=O)NC1CCCCC1C (stereo not given)	n	n	u	n	x
CN1CCN(C(=O)C2CCCCC2C(=O)O)CC1 (stereo not given)	n	n	n	n	n
Cc1onc(-c2ccccc2Cl)c1C(=O)Nc1nn[nH]n1	79.4µM	56.2µM	n	n	n
